For 20 compounds, Potency and activity, negative = cell killing results are on record in PubChem BioAssay (NCATS).

Inconclusive results are not listed. A number with no mark means an inactive call. Active and inactive are the calls of the source. Calls follow the shape of the dose curve; as a rule, active = well fitted curve in the direction sought with a large enough effect; inconclusive = small, poorly fitted or top-dose-only effect, or another doubt; inactive = no such curve, though single readings can be large; an effect the other way counts as inactive or inconclusive.

The test system of assay [1] is HeLa. The assay is described as follows: Primary qHTS to identify gynecologic anti-cancer compounds using libraries of approved drugs and bioactive compounds (AID 1345084). Also: nearly all actives have a fitted effect of over 55% in size. The conditions noted are these: Gynecologic cancer cell panel viability, ATPlite luminescence, 48 h; series mostly up to 57.5 µM. The method, boiled down:
(§1)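 In this quantitative HTS, cell killing is estimated from loss of ATP-dependent luciferase light. Cells see five compound concentrations over a 48 h exposure.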
(In general: Quantitative high-throughput screening tests each substance at several concentrations.)

For assay [2], the system named is Hek293T. The description is as above. As to conditions: Gynecologic cancer cell panel viability, ATPlite luminescence, 48 h, control line for the selectivity index; series mostly up to 57.5 µM. In outline: as §1
For orientation: Cellular ATP, detected with luciferase, serves as a proxy for viable cell number.

Assay [3] relates to JEG-3. The description is as above. As to conditions: Gynecologic cancer cell panel viability, ATPlite luminescence, 48 h; series mostly up to 57.5 µM. In outline:
as §1

In assay [4] the test system is OV90. The assay is described as above. As to conditions: Gynecologic cancer cell panel viability, ATPlite luminescence, 48 h; series mostly up to 57.5 µM. In outline:
as §1

The test system of assay [5] is PA-1. The assay is described as above. As to conditions: Gynecologic cancer cell panel viability, ATPlite luminescence, 48 h; series mostly up to 57.5 µM. In outline:
as §1

The subject of assay [6] is SKOV3. The assay is described as above. The conditions noted are these: Gynecologic cancer cell panel viability, ATPlite luminescence, 48 h; series mostly up to 57.5 µM. The method, boiled down:
as §1

For assay [7], the system named is Tov-21-G. The description is as above. As to conditions: Gynecologic cancer cell panel viability, ATPlite luminescence, 48 h; series mostly up to 57.5 µM. In outline: as §1
Assay [8] relates to Tov112D. The assay is described as above. The conditions noted are these: Gynecologic cancer cell panel viability, ATPlite luminescence, 48 h; series mostly up to 57.5 µM. In outline: as §1
Assay [9] in a line: Drug repurposing screens with cells derived from glioblastoma tumor samples (AID 1345199). Also: nearly all actives have a fitted effect of over 40% in size. The conditions noted are these: GBM patient neurospheres viability, ATP luminescence, 48 h. The method, boiled down:
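Four patient lines of CD133+ GBM neurospheres were screened at several concentrations; hits were retested in those lines plus three slower-growing GBM lines, using 48-hour treatment and ATP-based viability.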

Where [10] appears, read: at 45.9 µM (top of the series), tumour line B.
Where [11] appears, read: at 45.9 µM (top of the series), tumour line D.
The mark [12] stands for this setting: at 46.1 µM (top of the series), tumour line C.
Setting [13] is: at 46 µM (top of the series), tumour line A.
The mark [14] stands for this setting: at 20 µM (top of the series), tumour line C.
Where [15] appears, read: at 21.2 µM (top of the series), tumour line B.
Setting [16] is: at 21.2 µM (top of the series), tumour line D.
% is scaled to controls: 0 for no effect and ±100 for the full control effect; potency is read from the fitted curve at half-maximal effect.

`Cc1cc2c(cc1CC(=O)c1sccc1S(=O)(=O)Nc1onc(C)c1Cl)OCO2`: the Potency result in [1], in assay [2], in assay [3], in [4], in assay [5] and in assay [6] was “inactive” in each case. Further, the Potency result in [7] and in [8] was “inactive” in each case.
As for `C[C@@H]1C[C@H]2[C@@H]3CCC4=CC(=O)C=C[C@]4(C)[C@@]3(F)[C@@H](O)C[C@]2(C)[C@H]1C(=O)CO`, the Potency result in [1], in assay [2], in [3], in [4], in assay [5] and in [6] was “inactive” throughout. For the same compound, the Potency result in assay [7] and in assay [8] was “inactive” in each case. For the same compound, the activity, negative = cell killing in assay [9] (setting [10]) was -17.3%; in [9] (setting [11]), -7.25%; in assay [9] (setting [12]), 1.19%.
In the case of `COc1ccc(CCN2CCC(Nc3nc4ccccc4n3Cc3ccc(F)cc3)CC2)cc1`, the Potency in assay [1] is 28.2 µM (active).
For the compound `Cc1cc(=O)n(-c2ccccc2)n1C`, the Potency result in [1], in assay [2], in assay [3], in assay [4], in assay [5] and in [6] was “inactive” throughout. For the same compound, the Potency entry in assay [7] and in [8] was “inactive” in each case. For the same compound, the activity, negative = cell killing is -5.78% in assay [9] (setting [10]), 0.358% in assay [9] (setting [11]), -19.4% in assay [9] (setting [13]) and -23.6% in assay [9] (setting [12]).
`Oc1c(Cl)cc(Cl)cc1Sc1cc(Cl)cc(Cl)c1O`: the Potency result in assay [1], in [2], in assay [3], in [4], in [5] and in assay [6] was “inactive” in each case. Further, the Potency result in assay [7] and in [8] was “inactive” throughout.
For `Nc1ccc(C(=O)O)cc1`, the Potency entry in [1], in assay [2], in assay [3], in assay [4], in assay [5] and in assay [6] was “inactive” each time. The Potency entry in assay [7] and in [8] was “inactive” throughout. For the same compound, the activity, negative = cell killing in assay [9] (setting [10]) is -6.59%; in [9] (setting [11]), -1.8%; in assay [9] (setting [13]) it was -31.3%; in [9] (setting [12]), -10.3%.
Regarding `CC(=O)N/N=C/c1ccc([N+](=O)[O-])o1`, the Potency result in assay [1], in assay [2], in [3], in [4], in assay [5] and in [6] was “inactive” in each case. The Potency entry in assay [7] and in assay [8] was “inactive” throughout.
Take `CN1CCN(C(c2ccccc2)c2ccccc2)CC1`: the Potency entry in [1], in [2], in assay [3], in [4], in assay [5] and in assay [6] was “inactive” each time. For the same compound, the Potency entry in assay [7] and in assay [8] was “inactive” in each case. For the same compound, the activity, negative = cell killing is -1.97% in assay [9] (setting [14]), -1.95% in [9] (setting [15]) and -26.8% in assay [9] (setting [16]).
With `O=c1[nH]c(=O)n([C@H]2C[C@H](O)[C@@H](CO)O2)cc1C(F)(F)F`, the Potency result in [1], in [2], in [3], in assay [4], in [6] and in assay [7] was “inactive” throughout. Moreover, the values for the Potency in assay [5] and in [8] were 8.91 µM (active) and 11.2 µM (active), respectively. Further, the activity, negative = cell killing is -28.4% in assay [9] (setting [11]) and -13.3% in assay [9] (setting [12]).
On to `COC(=O)C1=C(C)NC(C)=C(C(=O)O[C@@H]2CCCN(Cc3ccccc3)C2)[C@@H]1c1cccc([N+](=O)[O-])c1`, for which the Potency entry in [1], in [2], in [3], in [4], in assay [5] and in assay [6] was “inactive” each time. Besides, the Potency result in assay [7] and in assay [8] was “inactive” in each case.
`Oc1ccc(O)cc1`: the Potency result in assay [1], in assay [2], in assay [3], in assay [4], in [5] and in assay [6] was “inactive” in each case. The Potency entry in assay [7] and in assay [8] was “inactive” throughout. The activity, negative = cell killing in assay [9] (setting [12]) was -0.769%.
Turning to `CC1=C(C(=O)OC(C)C)C(c2cccc([N+](=O)[O-])c2)C(C(=O)OC2CN(C(c3ccccc3)c3ccccc3)C2)=C(N)N1` (stereo not drawn), the Potency entry in [1], in assay [2], in assay [3], in [4], in assay [5] and in assay [6] was “inactive” throughout. For the same compound, the Potency entry in assay [7] and in [8] was “inactive” in each case.
Turning to `CCCCCC=CCC=CCCCCCCCC(=O)OCC`, the Potency entry in assay [1], in assay [2], in [3], in [4], in assay [5] and in assay [6] was “inactive” throughout. The Potency result in [7] and in [8] was “inactive” each time. In addition, the activity, negative = cell killing is -5.69% in assay [9] (setting [10]), -29.1% in assay [9] (setting [11]) and -8.48% in assay [9] (setting [12]).
As for `CC(Cc1ccccc1)(NC(=O)CN)c1ccccc1` (stereo not drawn), the Potency result in [1], in assay [2], in assay [3], in assay [4], in [5] and in assay [6] was “inactive” in each case. For the same compound, the Potency result in assay [7] and in assay [8] was “inactive” in each case. For the same compound, the activity, negative = cell killing in [9] (setting [10]) is -9.21%; in assay [9] (setting [11]), 3.89%; in assay [9] (setting [12]) it was -26.6%. Moreover, the Potency in assay [9] (tumour line A) is 20 µM (active).
`CC(=O)OCC(=O)[C@@]1(OC(C)=O)[C@@H](C)C[C@H]2[C@@H]3C[C@H](F)C4=CC(=O)C=C[C@]4(C)[C@@]3(F)[C@@H](O)C[C@@]21C`: the Potency entry in [1], in assay [2], in [3], in assay [4], in assay [5] and in assay [6] was “inactive” in each case. Besides, the Potency result in [7] and in assay [8] was “inactive” each time. In addition, the activity, negative = cell killing in assay [9] (setting [10]) is -11.4%; in assay [9] (setting [11]) it was 4.06%; in assay [9] (setting [12]) it was -10.3%.
Consider `C=C1C(=C/C=C2\CCC[C@]3(C)[C@@H]([C@H](C)/C=C/[C@@H](O)C4CC4)CC[C@@H]23)C[C@@H](O)C[C@@H]1O`, for which the Potency result in assay [1], in [2], in assay [3], in assay [4], in assay [5] and in assay [6] was “inactive” each time. Moreover, the Potency entry in assay [7] and in assay [8] was “inactive” each time.
`CC(=O)CC(c1ccc([N+](=O)[O-])cc1)c1c(O)c2ccccc2oc1=O` (stereo not drawn): the Potency entry in assay [1], in assay [2], in assay [3], in assay [4], in [5] and in assay [6] was “inactive” in each case. Further, the Potency entry in assay [7] and in [8] was “inactive” in each case. Moreover, the figures for the activity, negative = cell killing in [9] (setting [14]), in [9] (setting [15]) and in [9] (setting [16]) were 0.914%, -11% and -16.8%, respectively.
Turning to `CC(C)=CCC1C(=O)N(c2ccccc2)N(c2ccccc2)C1=O`, the Potency result in assay [1], in [2], in assay [3], in assay [4], in assay [5] and in assay [6] was “inactive” throughout. Moreover, the Potency entry in assay [7] and in assay [8] was “inactive” in each case. Besides, the activity, negative = cell killing in [9] (setting [12]) was 3.79%.
Turning to `CCCCC(=O)O[C@]1(C(=O)CO)CC[C@H]2[C@@H]3CCC4=CC(=O)CC[C@]4(C)[C@H]3[C@@H](O)C[C@@]21C`, the Potency entry in assay [1], in assay [2], in assay [3], in assay [4], in [5] and in [6] was “inactive” each time. The Potency entry in [7] and in [8] was “inactive” in each case. The activity, negative = cell killing was -13.9% in [9] (setting [10]), -13.5% in assay [9] (setting [11]), -14.6% in assay [9] (setting [13]) and -22.7% in assay [9] (setting [12]).
`OC[C@H]1O[C@H](O[C@]2(CCl)O[C@H](CCl)[C@@H](O)[C@@H]2O)[C@H](O)[C@@H](O)[C@H]1Cl`: the Potency result in [1], in [2], in assay [3], in assay [4], in [5] and in [6] was “inactive” each time. Also, the Potency result in [7] and in assay [8] was “inactive” throughout.
